Shiga inhibitor: blocks Shiga toxin action in Vero cells | Vero cells, Shiga toxin protein synthesis inhibition reporter | inhibition, % at 38.7 µM | hit rate 9.2% among 290,000 | AID 2315; in the data active = inhibition mostly above about 28%, no sharp cut-off; inactive = mostly below about 43%; note: 0% is about no effect
Pf growth 96h: P. falciparum growth inhibition at 96 hour, primary screen for plastid delayed-death inhibitors; AID 504834; Potency, µM (series often up to 28.7 µM), inactives show top-dose activity change, negative = inhibition, usual class: inhibitors; P. falciparum luciferase reporter growth, 96 h; hit rate 6.9% among 320,000; note: potency is the fitted concentration of half-maximal effect; % is set by controls: 0 for no effect and ±100 for the full control effect
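96 h incubation, 37 C, 5% CO2, of luciferase-reporter P. falciparum-infected RBCs (2% hematocrit, 0.05% parasitemia final) with test compounds; endpoint luminescence.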
CHX counter: counter-screen for Shiga toxin inhibitors: cycloheximide protein synthesis inhibition; cell reporter, cycloheximide protein synthesis inhibition counterscreen; max response, %; hit rate 12% among 300,000; AID 2314; in the data active = max response mostly above about 13%, no sharp cut-off; inactive = mostly below about 14%; note: read at 38.3 µM for the half of the compounds with a filed dose; 0% is about no effect
AMA1 RON2 block: disrupts binding of P. falciparum AMA1 to RON2; AlphaScreen AMA1-biotinylated RON2 peptide binding; AID 720542; hit rate 0.2% among 360,000; Potency, µM (doses to about 58.2 µM), for the others: top-dose activity change, negative = inhibition, usual class: inhibitors;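 note: potency is the fitted concentration of half-maximal effect; 0% = vehicle wells and -100% = peptide control; nearly all actives have a fitted effect of over 45% in size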
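AMA1 (3D7) with his tag at 25 nM final met compounds first, then biotinylated RON2 peptide at 25 nM; detection used donor plus acceptor beads, 10 µg/mL apiece, read by AlphaScreen after 30 min at room temperature.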
SARS PLP yeast: SARS-CoV PLP inhibition in yeast; S. cerevisiae expressing SARS-CoV PLpro, growth rescue; Potency, µM (doses to about 32.9 µM), inactives show top-dose activity, positive = growth rescue, usual class: activators; hit rate 0.19% among 330,000; AID 485353; calls by dose curve; note: potency is the fitted concentration of half-maximal effect; 0% is about no effect; nearly all actives have a fitted effect of over 55% in size
Pf growth 48h: inhibits P. falciparum growth in the first generation, 48 h; P. falciparum luciferase growth in erythrocytes, 48 h; Potency, µM (top dose mostly 28.7 µM), for inactives: at the highest dose activity change, negative = inhibition, hits mostly inhibitors; hit rate 5.9% among 310,000; AID 504832; note: potency is the fitted concentration of half-maximal effect; % is set by controls: 0 for no effect and ±100 for the full control effect
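Growth was read as firefly luciferase luminescence after a 48 h, 37 C, 5% CO2 exposure of compounds to reporter-bearing P. falciparum cultures (0.1% parasitemia, 2% hematocrit final) in Albumax-supplemented RPMI 1640.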
Active calls of the source: *; ? = inconclusive; . = no result given; + = active, no number; [ ] = another dose, or the depositor's remark. Only some compounds are listed: those with a hit (about 19% of all), similar ones and a draw of the others. Unless noted, calls come from the whole dose curve; as a rule, active = well fitted curve in the direction sought with a large enough effect; inconclusive = small, poorly fitted or top-dose-only effect, or another doubt; inactive = no such curve, though single readings can be large; an effect the other way counts as inactive or inconclusive.

SMILES	Shiga inhibitor	Pf growth 96h	CHX counter	AMA1 RON2 block	SARS PLP yeast	Pf growth 48h
CS(=O)(=O)NN1C(=O)c2ccccc2NC12CCCC2	-6	-22%	-1	11%	3%	-5%
O=c1[nH]c(C2CCN(S(=O)(=O)/C=C/c3ccccc3)CC2)nc2c1nnn2Cc1ccc(F)cc1	-2	?	-4	-3%	2%	1.9µM*
Cc1cc(NC(=O)c2ccc3c(c2)OCCO3)ccc1NC(=O)c1cc2ccccc2o1	71*	?	16*	-2%	0%	21%
O=C1c2ccccc2NC(c2ccc3c(c2)OCO3)N1O (stereo unspecified)	13	0.37µM*	11	11%	9%	-26%
CCOC(=O)N1CCN(S(=O)(=O)c2c(C)nc3sccn3c2=O)CC1	-6	?	-3	6%	0%	6%
CCc1cc2c(=O)[nH]c(N3CCOCC3)nc2s1	34*	40%	22*	-4%	-19%	98%
CCOC(=O)N1CCN(C(=O)CSCc2ccccc2Cl)CC1	44*	-24%	26	-3%	12%	21%
Cc1cccc(Cn2c(=O)c3c(nc4n3CCN4Cc3ccco3)n(C)c2=O)c1	-3	5.9µM*	10	0%	-1%	9.3µM*
Cc1ccc(CNC(=O)C2CC(c3ccccc3[N+](=O)[O-])=NO2)cc1 (stereo unspecified)	-2	48%	13*	5%	4%	7%
Cc1ccc(-n2c(C(C)C)nc3oc4ccccc4c(=O)c3c2=O)cc1	63*	69%	29*	29%	3%	64%
Cc1ccc(S(=O)(=O)N2CCN(C(=O)N3CCOCC3)C2C(C)C)cc1 (stereo unspecified)	-14	12µM*	-8	16%	-1%	-18%
CCOC(=O)Cn1c(=O)n(CC(=O)OCC)c2ccccc21	12	.	-2	-2%	-1%	12%
N/C(=N\OC(=O)c1ccc(Br)o1)c1ccccn1	61*	22%	26*	46%	-21%	88%
CCn1cc(C(=O)NC(=S)Nc2ccccc2Br)cn1	41*	44%	23*	-2%	16%	88%
c1ccc2sc(Nc3nc4cc5c(cc4s3)OCO5)nc2c1	117*	101%	119*	12%[11.6 µM]	-48%	189%
Cc1cccc(CCNC(=O)CCc2nc(-c3ccccc3F)no2)c1	1	?	-2	-3%	-7%	2%
c1ccc(CSc2ccc(-c3ccccn3)nn2)cc1	110*	-15%	52*	?	?	297%
O=C(Nc1ccc2oc(-c3ccncc3)nc2c1)c1ccc(Br)o1	-10	26%	-5	-1%	-2%	39%
Cc1cc(C(=O)Nc2cccc(O)c2)co1	74	?	32*	-6%	3%	78%
O=C(O)C1CC=CCC1C(=O)Nc1cccc(C(=O)N2CCCCC2)c1 (stereo unspecified)	-2	192%	-2	8%	8%	14%
O=C(CCl)c1ccc2c(c1)CCN2C(=O)C1CCCCC1	-4	?	13	-4%	-7%	?
CC(=O)c1cccc(NC(=O)CN2CCc3cc4c(cc3C2)OCCCO4)c1	13	?	7	-6%	5%	18%
CCN(CCn1cccn1)C(=O)c1cc(COc2ccccc2SC)on1	94*	19%	65*	14%	-4%	1%
Cc1ccc(CCNC(=O)CS(=O)Cc2nc(-c3cccs3)oc2C)cc1 (stereo unspecified)	-11	-7%	-2	14%	-5%	-9%
Cc1noc(C)c1COc1ccc(C(=O)OCC(=O)Nc2ccc(C(=O)N(C)C)cc2)cc1	.	29%	.	-10%	-4%	-12%
Cc1ccc(S(=O)(=O)N(C)c2ccc(C(=O)Nc3c(C)n(C)n(-c4ccccc4)c3=O)cc2)cc1	16	2%	-6	-2%	1%	10%
O=C1O/C(=C/c2ccccc2)c2ccccc21	+	49%	65*	57%	-24%	2%
COc1cc(C(C)=O)ccc1OC(=O)N1CCOCC1	.	.	.	8%	.	.

Screening data: PubChem, National Center for Advancing Translational Sciences (NCATS)
